# Source: PubChem BioAssay
# Many of the other results were omitted from the sample, so hits are more common in it than they were.
# IkB signaling – IkB pathway inhibition in ABC-DLBCL cells; ABC-DLBCL IkBa-CBG/CBR dual luciferase ratio, 4 h; response scale: scaled: untreated 0%, proteasome inhibitor 100%; Potency, µM (series often up to 57.1 µM), for inactives: at the top dose IkBa stabilization activation; 110,000 tested, 0.04% active; active = well fitted curve in the direction sought with a large enough effect in the signal ratio, not every such curve was filed as active; inconclusive = small, poorly fitted or top-dose-only effect, or a change in a side signal; the % refers to the signal ratio;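 note: potency is the fitted concentration of half-maximal effect; the direction sought is a rising ratio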
#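 Curves were fitted separately to fusion (green), unfused (red) and ratio luminescence, then classed by r2, magnitude and activity. Cells: OCI-Ly3, 4 h compound plus doxycycline at 37C; 10 uM MG-132 defined full response.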
# p53ts 39C kill – cytotoxicity in p53ts cells at nonpermissive temperature | H1299-p53A138V viability at 39C, ATP luminescence, 24 h | Potency, µM (titrated, usually from 46.1 µM), inactives show at the top dose activity change, negative = cell killing, actives largely listed as cytotoxic | 130,000 tested, 1.5% active | AID 902; note: potency is the fitted concentration of half-maximal effect; % is set by controls: 0 for no effect and ±100 for the full control effect; nearly all actives have a fitted effect of over 55% in size
# p53ts 32C kill – cytotoxicity in p53ts cells at permissive temperature. H1299-p53A138V at 32C, ATP luminescence viability, 24 h. Potency, µM (titrated, usually from 46.1 µM), inactives show at the top dose activity change, negative = cytotoxicity, most hits filed as cytotoxic. 130,000 tested, 0.93% active;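 note: potency is the fitted concentration of half-maximal effect; 0% = DMSO and -100% = full killing by reference compound; nearly all actives have a fitted effect of over 55% in size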
#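 H1299-p53 A138V cells (temperature-sensitive p53) exposed 24 h to up to 46 uM compound at 32C, where p53 is wild-type in conformation. Viability read as ATP luminescence and normalised to DMSO and 100 uM tamoxifen. AC50 fitted with the Hill equation.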
# FLuc inh – firefly luciferase inhibition. Potency, µM (top dose mostly 57.1 µM), for inactives: at the highest dose activity change, negative = inhibition, most hits filed as inhibitors. purified firefly luciferase, luminescence, 8 min. 72,000 tested, 2.2% active. P08659; note: potency is the fitted concentration of half-maximal effect; % is set by controls: 0 for no effect and ±100 for the full control effect; nearly all actives have a fitted effect of over 40% in size
# Target sequence (P08659 whole entry, looked up): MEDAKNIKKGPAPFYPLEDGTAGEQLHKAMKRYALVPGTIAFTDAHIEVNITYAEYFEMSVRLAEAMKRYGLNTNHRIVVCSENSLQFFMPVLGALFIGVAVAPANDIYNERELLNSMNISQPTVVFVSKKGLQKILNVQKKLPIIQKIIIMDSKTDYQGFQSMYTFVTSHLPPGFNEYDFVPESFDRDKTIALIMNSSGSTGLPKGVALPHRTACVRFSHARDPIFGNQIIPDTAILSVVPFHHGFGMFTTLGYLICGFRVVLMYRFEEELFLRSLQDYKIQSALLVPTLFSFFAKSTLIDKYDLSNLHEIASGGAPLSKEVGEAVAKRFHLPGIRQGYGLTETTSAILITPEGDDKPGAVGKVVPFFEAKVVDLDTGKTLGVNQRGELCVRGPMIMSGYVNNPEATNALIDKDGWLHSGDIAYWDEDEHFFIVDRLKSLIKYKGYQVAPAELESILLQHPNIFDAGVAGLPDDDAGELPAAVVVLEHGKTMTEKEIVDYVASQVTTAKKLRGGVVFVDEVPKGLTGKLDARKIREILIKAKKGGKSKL
#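 Compounds were tested as concentration series (qHTS) against purified P. pyralis luciferase with luciferin and 10 uM ATP in 50 mM imidazole pH 7.2, 50 mM KCl, 7 mM MgCl2, 0.01% Tween 20, 0.05% BSA. Luminescence was read after 8 min at ambient temperature.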
# Peg3 imprint – inducers of genomic imprint erasure in mouse ES cells | mouse ES Peg3-LacZ reporter, beta-gal luminescence, 40 h | Potency, µM (doses to about 60.7 µM), without a hit: at the top dose activity change, positive = activation, actives largely listed as activators | 110,000 tested, 0.02% active; note: potency is the fitted concentration of half-maximal effect
#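 Readout: BetaGlo luminescence (5 min, room temp) for LacZ from the normally silent maternal Peg3 allele in female Peg3LacZ-Neo ES cells. Cells 300/well, 40 h, 37C, 5% CO2. Data normalized per plate to negative controls.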
# IMPase cell inh – membrane-permeable compound that blocks inositol monophosphatase; P97697; CHO-M1 cells, IP1 accumulation, HTRF TR-FRET ratio; inhibition (IP1 accumulation), % at 46.1 µM; 120,000 tested, under 10 active; AID 901; active = well fitted curve in the direction sought with a large enough effect in the signal ratio, not every such curve was filed as active; inconclusive = small, poorly fitted or top-dose-only effect, or a change in a side signal; inactive = no such curve, though single readings can be large or run the other way; the % refers to the signal ratio;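 note: cells stimulated with carbachol in lithium chloride buffer; plate controls were DMSO basal wells for no effect and reference inhibitor wells for full effect; higher means more IMPase inhibition seen as more IP1 and lower FRET ratio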
# Target sequence (P97697 whole entry, looked up): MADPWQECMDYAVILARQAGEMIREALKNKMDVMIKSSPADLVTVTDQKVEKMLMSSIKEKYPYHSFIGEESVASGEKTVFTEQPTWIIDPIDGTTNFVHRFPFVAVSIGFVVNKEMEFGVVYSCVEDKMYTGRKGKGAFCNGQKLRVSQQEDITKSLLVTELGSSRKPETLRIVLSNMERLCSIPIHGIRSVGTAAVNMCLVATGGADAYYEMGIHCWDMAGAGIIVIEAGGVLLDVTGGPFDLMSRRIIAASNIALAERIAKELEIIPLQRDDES
#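 Measured: the HTRF emission ratio (665/620 nm) plus the 620 nm donor channel, each fitted to the Hill equation to give AC50. Cells were CHO-M1 given compounds up to 46 uM and a 30 min carbachol stimulation at 37C.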
# * hit, by the source's call; u = inconclusive; x = no result given; [ ] = remark or other dose. Unless noted, calls come from the whole dose curve; as a rule, active = well fitted curve in the direction sought with a large enough effect; inconclusive = small, poorly fitted or top-dose-only effect, or another doubt; inactive = no such curve, though single readings can be large; an effect the other way counts as inactive or inconclusive.
SMILES,IkB signaling,p53ts 39C kill,p53ts 32C kill,FLuc inh,Peg3 imprint,IMPase cell inh
C[C@@H]1NC(=O)[C@@H](C)COC(=O)[C@H](C)NC(=O)[C@@H](C)COC1=O,x,-0.7%[9.22 µM],-3.4%[9.22 µM],2.1%[11.4 µM],x,x
O=C(/C=C/Nc1cccc(O)c1)c1ccccc1,u,7.94µM*,3.98µM*,2µM*,-81.0%,-1.3
CCc1ccc(NS(=O)(=O)c2ccc(Cl)cc2OC)cc1,x,41.9%,28.5%,x,x,x
COc1ccc2c(c1OC)C(Cc1ccccc1)N1CCc3cc4c(cc3C1=C2)OCO4 (stereo unspecified),x,-12.3%,-3.1%,x,-27.6%,13.7
Cc1nc(NC(=O)c2ccccc2)sc1-c1csc(N)n1,u,-23.4%,-24.6%,15.8µM*,-60.5%,-3.9
[O-]/[N+](=C\c1ccncc1)c1ccc(Br)cc1,6.7%,-4.0%,-13.6%,7.94µM*,-32.0%,x
COc1ccc(OCC(=O)OCc2cc(=O)n3nc(-c4cccs4)sc3n2)cc1,-1.6%,-15.5%,-2.0%,x,-8.0%[10.9 µM],x
O=C(Nc1ccccc1)N1CCOCC1,x,x,x,x,x,1.7
Nc1ccc(N=Nc2ccc(-c3ccc(O)cc3)cc2)c2ccc(S(=O)(=O)O)cc12,-3.3%[11.4 µM],2.7%[9.22 µM],1.1%[9.22 µM],3.16µM*,-12.4%[10.9 µM],x
COc1cccc(OCc2nc3ccccc3[nH]2)c1,u,u,15.8µM*,12.6µM*,-86.5%,6.7
Cc1ccc2[nH]c3c(=O)n(CC(=O)Nc4ccc(Br)cc4C)ncc3c2c1,2.2%,9.0%,0.4%,x,4.5%[10.9 µM],x
CC(C)CNC(=O)NC1C(NC(=O)NCC(C)C)N(C)C(=O)N1C (stereo unspecified),u,6.31µM*,5.01µM*,5.01µM*,-62.4%,-4.3
O=C(Nc1cc(NC(=O)c2ccccc2)c(C(=O)O)cc1C(=O)O)c1ccccc1,x,5.2%,8.3%,x,-5.8%,x
CCCC(=O)Nc1ccc(-c2nc3cc(C)c(C)cc3o2)cc1,-0.2%,5.8%,-6.3%,u,-17.7%,u
CCN(C(=O)C1CCC(CNS(=O)(=O)c2cccc3nsnc23)CC1)c1ccccc1 (stereo unspecified),u,-3.2%,13.4%,x,-7.8%[10.9 µM],x
O=C(/C=C\c1ccc(O)c(O)c1)O[C@H]1C[C@@](O)(C(=O)O)C[C@H](O)[C@@H]1O,-1.2%[11.4 µM],x,x,-0.6%[11.4 µM],x,x
COc1cccc(C(=O)Nc2cccc(NC(C)=O)c2)c1,18.8%,-2.9%,-13.6%,-8.2%,-48.0%,0.8
COc1ccc(-c2nc(-c3ccc(Br)cc3)no2)c(OC)c1,0.0%,-20.2%,u,2.51µM*,-18.2%,u
Cc1ccc(Nc2nc3nonc3[nH]c2=O)cc1C,u,10µM*,12.6µM*,u,-52.7%,-10.1
COc1cccc(-c2cncnc2NCc2cccnc2)c1,1.4%[11.4 µM],-2.6%,10.6%,0.6%[2.29 µM],-12.7%,x
O=c1c[n+](CCCC[n+]2cc(=O)o[nH]2)[nH]o1,-1.1%[11.4 µM],3.3%[9.22 µM],-0.5%[9.22 µM],1.8%[11.4 µM],-7.9%[10.9 µM],x
Cc1nc2sc(-c3ccccc3)cc2c(=O)[nH]1,x,x,x,x,x,-1.2
CCOC(=O)c1sc(NC(=O)c2cccs2)cc1C,0.7%,u,u,2µM*,-67.6%,-6.1
CCCCNC(=O)COC(=O)c1ccc(Cl)c(S(=O)(=O)N2CCCC2)c1,x,x,x,x,x,5.9
COc1ccc(CC(=O)Nc2cccc(-c3nnc(-c4ccccc4)o3)c2)cc1OC,u,2.2%,-20.1%,-14.5%,-35.0%,15.9
SMILES,IkB signaling,p53ts 39C kill,p53ts 32C kill,FLuc inh,Peg3 imprint,IMPase cell inh
COc1ccc(CC(=O)Nc2cccc(-c3nnc(-c4ccc(C)cc4)o3)c2)cc1OC,u,-9.3%,u,3.16µM*,-17.0%,19.4
Oc1ccccc1-c1nc(-c2cccs2)c(-c2cccs2)[nH]1,u,25.1µM*,u,x,-11.6%[10.9 µM],x
Cc1ccc(Nc2nc(CSc3nnnn3C)cs2)cc1,-0.1%,u,u,12.6µM*,-22.3%,7.9
COc1ccc(-c2nc3cc(NC(=O)c4cc5ccccc5o4)ccc3o2)cc1,-2.0%,2.9%,3.4%,x,-8.1%[10.9 µM],-0.6
O=C(Nc1ccccc1O)c1ccccc1O,u,u,-22.7%,20µM*,-60.4%,1.2
Clc1ccc(-n2ncc3c(NCC4CCCO4)ncnc32)cc1 (stereo unspecified),2.3%,u,u,5.01µM*,-34.3%,1.3
CCOc1ccccc1/C=C/c1onc(C)c1S(=O)(=O)N1CCC(C(=O)N(CC)CC)CC1,1.4%,-8.3%,13.1%,x,-8.2%[10.9 µM],x
C=C(C)COc1ccc2c(C)c(CC(=O)OC)c(=O)oc2c1C,1.3%,-10.0%,-23.7%,15.8µM*,-25.0%,5.0
COc1ccc(NC(=O)Cn2c(SCc3ccc(C)cc3)nc3cccnc32)cc1OC,x,x,3.16µM*,x,x,x
Cc1ccccc1-c1ccc2ncnc(N3CCOCC3)c2c1,-2.4%[11.4 µM],-11.7%,3.5%,-0.6%[2.29 µM],-14.0%,x
c1ccc(-c2cn3nc(-c4ccccc4)sc3n2)cc1,u,u,1µM*,0.126µM*,0.7%,x
C[C@H]1[C@H](C)CC[C@@]2(C(=O)O)CC[C@]3(C)C(=CC[C@H]4[C@@]5(C)C[C@@H](O)[C@H](O)[C@@](C)(CO)[C@@H]5CC[C@@]43C)[C@@H]12,-0.8%[11.4 µM],x,x,-3.8%[11.4 µM],x,x
CCc1ccc(NC(=O)Cn2cc(S(=O)(=O)c3ccc(F)cc3)c(=O)c3cc(OC)ccc32)cc1,9.5%,12.6µM*,u,x,-4.9%[10.9 µM],x
O=C(CC(Nc1ccc(Cl)cc1)C(=O)O)c1ccccc1 (stereo unspecified),x,u,25.1µM*,x,x,-1.4
CC(=O)OC[C@@H]1O[C@@H](O/N=C2/C[C@@H](O)[C@@H](O)[C@@H]3[C@@H]4C(=O)N(C[C@@H]5CCCO5)C(=O)[C@H]4CC[C@H]23)[C@H](OC(C)=O)[C@H](OC(C)=O)[C@@H]1OC(C)=O,x,5.6%[9.22 µM],6.7%[9.22 µM],1.1%[11.4 µM],x,x
CCN1CCN(CCCNC(=O)Cn2c(-c3cccs3)cc3cc(F)ccc32)CC1,x,x,2.1%,x,x,x
Cc1ccc(/C=C/c2onc(C)c2S(=O)(=O)N2CCC(C(=O)N3CCC(N(C)C(C)C)CC3)CC2)cc1,0.1%,20µM*,u,x,-16.3%[10.9 µM],x
CC[C@H](/C=C/[C@@H](C)[C@H]1CC[C@H]2C3CC=C4C[C@@H](O)CC[C@]4(C)C3CC[C@]12C)C(C)C (stereo partly specified),x,-4.6%,-0.9%,x,-0.2%,0.2
O=C(Nc1ccc(-c2nc3ccccc3o2)c(O)c1)c1cc(-n2cnnc2)ccc1Cl,u,u,u,-0.8%,2.7%,-6.3
CCOc1ccc(/C=C/C(=O)c2cccs2)cc1,x,-12.2%,25.1µM*,x,-45.1%,2.7
CC1(C)CCC[C@@]2(C)[C@@H]1CC[C@]1(C)OC(=O)C[C@@H]21,0.1%[11.4 µM],x,x,0.1%[11.4 µM],x,x
CCOC(=O)CN(Cc1ccccc1)C(C(=O)NC1CCCCC1)c1ccccc1 (stereo unspecified),u,2.51µM*,-28.0%,x,11.3%[10.9 µM],x
